In assay [1] the target is Acetylcholinesterase (Homo sapiens) (UniProt P22303). As to the kind of experiment: Acetylcholinesterase (AChE) small molecule antagonists: fluorescence cell-based qHTS assay (AID 1347398; calls by dose curve; note: nearly all actives have a fitted effect of over 50% in size). Particulars: Potency: AChE activity. Put shortly: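 SH-SY5Y, 2,000 cells/well, attached overnight; cmpd 30 min 37 C; acetylthiocholine/Thiolite Green cocktail 40 min RT; fluorescence Ex/Em 490/520 nm.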
Chain of Acetylcholinesterase (Homo sapiens) (P22303 whole entry, looked up): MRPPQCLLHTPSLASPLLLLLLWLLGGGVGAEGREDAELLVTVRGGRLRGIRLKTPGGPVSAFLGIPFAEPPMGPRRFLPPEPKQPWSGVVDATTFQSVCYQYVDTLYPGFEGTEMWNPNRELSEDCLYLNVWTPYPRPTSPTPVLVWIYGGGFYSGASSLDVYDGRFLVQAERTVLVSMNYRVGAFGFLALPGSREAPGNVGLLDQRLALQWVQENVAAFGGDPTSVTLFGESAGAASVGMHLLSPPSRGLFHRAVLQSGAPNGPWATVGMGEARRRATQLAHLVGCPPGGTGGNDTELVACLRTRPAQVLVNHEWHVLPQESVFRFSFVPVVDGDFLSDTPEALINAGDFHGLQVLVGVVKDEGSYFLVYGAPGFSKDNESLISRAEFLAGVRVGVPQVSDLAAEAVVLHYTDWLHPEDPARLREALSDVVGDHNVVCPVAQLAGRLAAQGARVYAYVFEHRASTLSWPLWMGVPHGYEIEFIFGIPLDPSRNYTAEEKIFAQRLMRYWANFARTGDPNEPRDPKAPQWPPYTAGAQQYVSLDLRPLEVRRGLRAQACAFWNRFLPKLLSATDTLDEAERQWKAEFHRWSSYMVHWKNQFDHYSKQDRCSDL
Background: Quantitative high-throughput screening tests each substance at several concentrations.

Assay [2] has the same target. Put plainly: Acetylcholinesterase (AChE) small molecule antagonists: enzyme-based qHTS assay with human liver microsomes (AID 1347399; calls by dose curve; note: nearly all actives have a fitted effect of over 60% in size). Particulars: Potency: qHTS inhibition. In short, it runs like this: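 Recombinant human AChE (50 mU/mL in the enzyme mix) and human liver microsomes (0.25 mg/mL final) were preincubated with compound and NADPH (0.25 mg/mL final) for 30 min at 37 C. Acetylthiocholine/DTNB was then added; thiocholine was read colorimetrically after 10 min at room temperature.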

For assay [3], the target named is Cytochrome P450 2C9 (Homo sapiens) (UniProt P11712). Put plainly: Cytochrome P450 Family 2 Subfamily C Member 9 (CYP2C9) small molecule antagonists: luciferase reporter qHTS assay (AID 1671198). Note: nearly all actives have a fitted effect of over 50% in size. In short, it runs like this:
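P450-Glo proluciferin substrate with CYP2C9 enzyme; 10 min RT preincubation, then NADPH regeneration 1 h at 37C; luciferin detection reagent 20 min RT, luminescence in relative luminescence units.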
In general terms: Reporter assays use an easily measured gene product as a stand-in for the process of interest.

For assay [4], the target named is Cytochrome P450 1A2 (Homo sapiens) (UniProt P05177). As to the kind of experiment: Cytochrome P450 Family 1 Subfamily A Member 2 (CYP1A2) small molecule antagonists: luciferase reporter qHTS assay (AID 1671199). Note: nearly all actives have a fitted effect of over 50% in size. Put shortly: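 Steps: enzyme-substrate mix dispensed; test compounds and furafylline control pinned in; 10 min room temperature; NADPH regeneration solution added, 1 h; reaction stopped with luciferin detection reagent; luminescence read after 20 min.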
Chain of Cytochrome P450 1A2 (Homo sapiens) (P05177 whole entry, looked up): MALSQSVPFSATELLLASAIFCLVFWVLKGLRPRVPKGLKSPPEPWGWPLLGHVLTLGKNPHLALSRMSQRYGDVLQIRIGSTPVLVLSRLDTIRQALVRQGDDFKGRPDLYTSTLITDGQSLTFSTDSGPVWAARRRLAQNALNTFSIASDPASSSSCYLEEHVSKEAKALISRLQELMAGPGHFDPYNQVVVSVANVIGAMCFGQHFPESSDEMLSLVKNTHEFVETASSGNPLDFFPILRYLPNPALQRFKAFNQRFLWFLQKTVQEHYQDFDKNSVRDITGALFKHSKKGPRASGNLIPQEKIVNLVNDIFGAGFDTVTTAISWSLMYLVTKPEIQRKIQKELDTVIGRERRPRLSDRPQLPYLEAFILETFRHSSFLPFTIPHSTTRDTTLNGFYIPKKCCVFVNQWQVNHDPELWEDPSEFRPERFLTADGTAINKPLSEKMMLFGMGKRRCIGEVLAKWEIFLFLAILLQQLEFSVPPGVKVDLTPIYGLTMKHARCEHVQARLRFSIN

Assay [5] concerns the target Voltage-gated inwardly rectifying potassium channel KCNH2 (Homo sapiens) (UniProt Q12809). Put plainly: Human Ether-a-go-go-Related Gene (hERG) channel small molecule antagonists: fluorescence cell-based qHTS assay (AID 1671200). Note: nearly all actives have a fitted effect of over 50% in size. Put shortly:
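Fluorescence at 540 nm emission (480 nm excitation) was recorded kinetically for 2 min at 1-second intervals once the thallium-containing stimulus reached cells previously loaded with FluxOR II dye.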
On the technique in general: Block of hERG is tested as a sign of cardiac risk.

Assay [6] addresses Cytochrome P450 3A4 (Homo sapiens) (UniProt P08684). Put plainly: Cytochrome P450 Family 3 Subfamily A Member 4 (CYP3A4) small molecule antagonists: luciferase reporter qHTS assay (AID 1671201). Note: nearly all actives have a fitted effect of over 50% in size. In short, it runs like this: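 qHTS, 1536-well. CYP3A4 + proluciferin substrate, cpd 10 min RT → NADPH regen 1 h RT → detection reagent 20 min → luminescence (RLU). Ketoconazole positive control.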

The target of assay [7] is Cytochrome P450 2C19 (Homo sapiens) (UniProt P33261). As to the kind of experiment: Cytochrome P450 Family 2 Subfamily C Member 19 (CYP2C19) small molecule antagonists: luciferase reporter qHTS assay (AID 1671197). Note: nearly all actives have a fitted effect of over 65% in size. In short, it runs like this: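 Enzyme-substrate mix with proluciferin substrate (P450-Glo CYP2C19 system) preincubated with compounds 10 min at room temperature; NADPH regeneration solution added, 37C for 1 h; detection reagent stops reaction, luminescence read after 20 min. Ketoconazole positive control.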
Chain of Cytochrome P450 2C19 (Homo sapiens) (P33261 whole entry, looked up): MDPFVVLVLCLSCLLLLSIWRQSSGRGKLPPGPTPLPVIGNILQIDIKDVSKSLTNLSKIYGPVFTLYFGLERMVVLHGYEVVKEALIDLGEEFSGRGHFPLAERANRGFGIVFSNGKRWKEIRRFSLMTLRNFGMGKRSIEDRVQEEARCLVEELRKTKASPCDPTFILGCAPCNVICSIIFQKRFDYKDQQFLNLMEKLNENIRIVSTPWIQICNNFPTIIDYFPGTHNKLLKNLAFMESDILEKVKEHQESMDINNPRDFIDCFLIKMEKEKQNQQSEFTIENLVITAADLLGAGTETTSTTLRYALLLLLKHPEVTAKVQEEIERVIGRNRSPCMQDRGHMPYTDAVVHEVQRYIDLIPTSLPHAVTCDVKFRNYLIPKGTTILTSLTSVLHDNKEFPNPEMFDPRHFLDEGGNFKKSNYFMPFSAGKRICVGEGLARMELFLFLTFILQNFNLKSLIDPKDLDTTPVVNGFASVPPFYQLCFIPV

The target of assay [8] is Cytochrome P450 2D6 (Homo sapiens) (UniProt P10635). Put plainly: Cytochrome P450 Family 2 Subfamily D Member 6 (CYP2D6) small molecule antagonists: luciferase reporter qHTS assay (AID 1671196). Note: nearly all actives have a fitted effect of over 50% in size. In short, it runs like this: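 Test chemicals meet CYP2D6 plus proluciferin substrate (10 min, RT); NADPH regenerating solution then drives turnover for 1 h. Detection reagent halts the reaction; luminescence measured after 20 min.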
Chain of Cytochrome P450 2D6 (Homo sapiens) (P10635 whole entry, looked up): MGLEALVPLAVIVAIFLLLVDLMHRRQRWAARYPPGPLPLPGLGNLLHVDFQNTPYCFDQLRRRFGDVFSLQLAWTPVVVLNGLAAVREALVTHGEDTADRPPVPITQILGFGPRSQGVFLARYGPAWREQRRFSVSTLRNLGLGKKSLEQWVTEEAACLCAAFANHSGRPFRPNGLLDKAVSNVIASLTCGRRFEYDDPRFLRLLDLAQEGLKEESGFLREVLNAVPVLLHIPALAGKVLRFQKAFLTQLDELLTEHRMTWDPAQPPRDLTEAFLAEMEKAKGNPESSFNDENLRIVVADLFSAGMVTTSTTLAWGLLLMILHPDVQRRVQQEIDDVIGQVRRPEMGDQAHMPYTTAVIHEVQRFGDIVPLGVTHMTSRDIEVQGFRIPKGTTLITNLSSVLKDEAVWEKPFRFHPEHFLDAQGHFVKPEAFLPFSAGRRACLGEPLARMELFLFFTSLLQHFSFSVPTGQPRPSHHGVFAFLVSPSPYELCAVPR

Inconclusive results are not listed. The source made the active and inactive calls. Unless noted, calls come from the whole dose curve; as a rule, active = well fitted curve in the direction sought with a large enough effect in the repeat runs; inconclusive = weak or mixed curves; inactive = no such curve, though single readings can be large; an effect the other way counts as inactive or inconclusive.
Potency is the fitted concentration of half-maximal effect.

Chain of Cytochrome P450 3A4 (Homo sapiens) (P08684 whole entry, looked up): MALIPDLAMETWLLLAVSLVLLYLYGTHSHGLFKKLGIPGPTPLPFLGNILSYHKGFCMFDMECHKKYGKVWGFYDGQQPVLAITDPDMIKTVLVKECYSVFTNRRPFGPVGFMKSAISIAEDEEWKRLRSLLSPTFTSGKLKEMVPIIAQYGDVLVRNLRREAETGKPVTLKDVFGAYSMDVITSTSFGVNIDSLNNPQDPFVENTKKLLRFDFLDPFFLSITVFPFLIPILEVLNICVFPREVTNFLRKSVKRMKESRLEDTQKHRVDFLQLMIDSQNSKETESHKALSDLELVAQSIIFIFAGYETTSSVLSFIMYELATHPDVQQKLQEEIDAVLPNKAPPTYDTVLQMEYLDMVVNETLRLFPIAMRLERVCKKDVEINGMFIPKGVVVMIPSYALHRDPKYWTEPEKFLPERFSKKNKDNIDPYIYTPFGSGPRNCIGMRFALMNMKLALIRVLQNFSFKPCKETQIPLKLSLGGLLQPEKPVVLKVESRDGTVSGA
Chain of Voltage-gated inwardly rectifying potassium channel KCNH2 (Homo sapiens) (Q12809 whole entry, looked up): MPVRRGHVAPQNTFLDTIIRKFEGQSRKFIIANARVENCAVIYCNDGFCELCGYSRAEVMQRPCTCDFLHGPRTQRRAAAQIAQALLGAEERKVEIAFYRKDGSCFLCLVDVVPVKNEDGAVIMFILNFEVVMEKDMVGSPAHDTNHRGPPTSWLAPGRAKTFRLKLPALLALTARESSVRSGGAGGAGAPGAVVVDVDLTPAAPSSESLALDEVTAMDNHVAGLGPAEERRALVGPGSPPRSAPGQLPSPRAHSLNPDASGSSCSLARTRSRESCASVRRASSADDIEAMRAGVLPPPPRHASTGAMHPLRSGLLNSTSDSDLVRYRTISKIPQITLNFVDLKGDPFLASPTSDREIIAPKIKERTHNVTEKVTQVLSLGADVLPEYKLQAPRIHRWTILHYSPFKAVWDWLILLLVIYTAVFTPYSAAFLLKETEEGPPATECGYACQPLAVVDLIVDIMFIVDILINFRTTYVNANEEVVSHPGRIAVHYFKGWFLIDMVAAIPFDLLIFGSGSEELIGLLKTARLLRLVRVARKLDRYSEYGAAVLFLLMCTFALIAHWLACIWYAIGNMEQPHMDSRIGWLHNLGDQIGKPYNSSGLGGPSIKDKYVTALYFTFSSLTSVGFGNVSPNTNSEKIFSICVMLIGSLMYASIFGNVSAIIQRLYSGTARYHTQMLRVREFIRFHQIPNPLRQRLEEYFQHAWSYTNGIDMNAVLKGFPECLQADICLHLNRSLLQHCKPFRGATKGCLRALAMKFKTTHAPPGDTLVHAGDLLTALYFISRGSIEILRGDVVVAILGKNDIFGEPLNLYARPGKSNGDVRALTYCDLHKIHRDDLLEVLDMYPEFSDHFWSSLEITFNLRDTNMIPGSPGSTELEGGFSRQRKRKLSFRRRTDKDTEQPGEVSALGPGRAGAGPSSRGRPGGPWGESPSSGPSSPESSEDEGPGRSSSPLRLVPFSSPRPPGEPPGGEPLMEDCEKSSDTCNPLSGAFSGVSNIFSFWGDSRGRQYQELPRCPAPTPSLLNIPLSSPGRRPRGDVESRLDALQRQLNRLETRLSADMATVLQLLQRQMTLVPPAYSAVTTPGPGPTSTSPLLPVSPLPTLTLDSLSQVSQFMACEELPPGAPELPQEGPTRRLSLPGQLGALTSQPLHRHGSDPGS
Chain of Cytochrome P450 2C9 (Homo sapiens) (P11712 whole entry, looked up): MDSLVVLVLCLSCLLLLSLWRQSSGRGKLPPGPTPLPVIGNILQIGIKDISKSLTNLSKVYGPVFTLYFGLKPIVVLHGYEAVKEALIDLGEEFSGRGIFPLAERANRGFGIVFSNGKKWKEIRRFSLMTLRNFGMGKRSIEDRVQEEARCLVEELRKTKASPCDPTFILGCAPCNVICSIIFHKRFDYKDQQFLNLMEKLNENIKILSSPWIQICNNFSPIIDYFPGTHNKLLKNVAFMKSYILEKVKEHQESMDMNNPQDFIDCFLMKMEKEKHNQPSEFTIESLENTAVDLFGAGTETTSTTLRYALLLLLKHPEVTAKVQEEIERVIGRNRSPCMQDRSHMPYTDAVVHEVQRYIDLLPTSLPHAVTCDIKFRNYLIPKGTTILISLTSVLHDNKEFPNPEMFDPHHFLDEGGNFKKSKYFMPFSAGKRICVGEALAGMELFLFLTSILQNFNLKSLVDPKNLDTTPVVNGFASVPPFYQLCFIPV

Regarding `c1cc2c(c(N3CCNCC3)c1)OCCO2`, the Potency entry in assay [1], in assay [2], in assay [3], in assay [4], in assay [5] and in assay [6] was “inactive” each time.

For the compound `C[C@]12CC[C@H]3[C@@H](CC=C4C[C@@H](O)CC[C@@]43C)[C@@H]1CC[C@@H]2O`, the Potency result in assay [5] was “inactive”.

As to `COc1cc(OC)nc(Sc2cccc(Cl)c2C(=O)O)n1`, the Potency entry in assay [1], in assay [2], in assay [7], in assay [4], in assay [5] and in assay [6] was “inactive” in each case.

For the compound `CC1(C)COP(Oc2ccccc2)OC1`, the Potency result in assay [1], in assay [2], in assay [3], in assay [5] and in assay [6] was “inactive” in each case.

As to `CN/C(=N\[N+](=O)[O-])NCC1CCOC1` (configuration not stated), in assay [5], the Potency result is “inactive”.

For `CNC(=O)N(C)c1nc2ccccc2s1`, the Potency entry in assay [1], in assay [2] and in assay [5] was “inactive” throughout. Moreover, the Potency is 39.9 µM (active) in assay [3] and 2.52 µM (active) in assay [4].

`CCCSP(=S)(OCC)Oc1ccc(Cl)cc1Cl` (configuration not stated): the Potency entry in assay [1], in assay [2] and in assay [5] was “inactive” each time. For the same compound, the Potency is 2 µM (active) in assay [3], 11.2 µM (active) in assay [4] and 2.83 µM (active) in assay [6].

Consider `CNC(=O)O/N=C(\C)SC`, for which the Potency in assay [1] was 1.26 µM (active); in assay [2], 17.8 µM (active). The Potency result in assay [3], in assay [4], in assay [5] and in assay [6] was “inactive” each time.

In the case of `CCOP(=O)(OCC)OP(=O)(OCC)OCC`, the Potency entry in assay [1], in assay [2], in assay [3], in assay [4], in assay [5] and in assay [6] was “inactive” in each case.

For `CC1CN1P(=O)(N1CC1C)N1CC1C` (configuration not stated), the Potency result in assay [1], in assay [2], in assay [3], in assay [4], in assay [5] and in assay [6] was “inactive” in each case.

Turning to `Clc1ccccc1N1CCNCC1`, the Potency result in assay [2], in assay [7], in assay [3], in assay [5] and in assay [6] was “inactive” each time. In assay [8], the Potency is 9.77 µM (active).

On to `ClCC(Cl)Cl`, for which the Potency result in assay [2], in assay [7], in assay [3], in assay [5] and in assay [6] was “inactive” in each case.

As to `COc1ccc(C(=O)N2CCCC2=O)cc1`, the Potency result in assay [5] was “inactive”.

For `Cc1coc2c1CCC(C)C2` (configuration not stated), the Potency result in assay [1], in assay [2] and in assay [5] was “inactive” each time. Besides, the Potency in assay [6] was 29.2 µM (active).

For the compound `Fc1cc(Br)ccc1CBr`, the Potency entry in assay [2], in assay [8], in assay [7], in assay [3], in assay [5] and in assay [6] was “inactive” each time.

As for `CC(=O)CCc1ccc2c(c1)OCO2`, the Potency result in assay [1], in assay [2] and in assay [5] was “inactive” in each case. The Potency is 31.7 µM (active) in assay [3], 0.633 µM (active) in assay [4] and 22.4 µM (active) in assay [6].

Turning to `CCCCCCBr`, the Potency result in assay [5] was “inactive”.

On to `CCS(=O)(=O)C(C)(C)S(=O)(=O)CC`, for which the Potency result in assay [1], in assay [2], in assay [3], in assay [4], in assay [5] and in assay [6] was “inactive” in each case.

In the case of `BrCCCCCCBr`, the Potency entry in assay [2], in assay [8], in assay [5] and in assay [6] was “inactive” in each case. In addition, the Potency was 25.2 µM (active) in assay [7] and 63.3 µM (active) in assay [4].

With `O=C1CN=C(c2ccccc2)c2cc([N+](=O)[O-])ccc2N1`, the Potency result in assay [1], in assay [2], in assay [7], in assay [4], in assay [5] and in assay [6] was “inactive” each time.

In the case of `COc1ccc2c(c1OC)CN1CCc3cc4c(cc3C1C2)OCO4` (configuration not stated), the Potency in assay [1] is 1.38 µM (active); in assay [8], 0.246 µM (active); in assay [7], 0.977 µM (active); in assay [3], 30.9 µM (active); in assay [4] it was 15.5 µM (active).

As for `CN1C[C@@H](NS(=O)(=O)N(C)C)C[C@@H]2c3cccc4c3c(cn4C)C[C@H]21`, the Potency result in assay [2], in assay [8], in assay [7], in assay [3], in assay [4] and in assay [5] was “inactive” in each case. Also, the Potency entry in assay [6] was “inactive”.

As for `CC(C)CC#N`, the Potency result in assay [1], in assay [2], in assay [4], in assay [5] and in assay [6] was “inactive” throughout.

With `CCCCOC(=O)[C@@H](C)Oc1ccc(Oc2ccc(C#N)cc2F)cc1`, the Potency result in assay [1], in assay [2] and in assay [6] was “inactive” in each case. Also, the results for the Potency in assay [3], in assay [4] and in assay [5] were 7.92 µM (active), 31.5 µM (active) and 4.34 µM (active), respectively.

Regarding `Cc1ccccc1CO[C@@H]1C[C@@]2(C(C)C)CC[C@]1(C)O2`, the Potency result in assay [1], in assay [2] and in assay [5] was “inactive” each time. For the same compound, the Potency was 22.4 µM (active) in assay [3], 20 µM (active) in assay [4] and 3.99 µM (active) in assay [6].

As for `CCOP(=S)(OCC)Oc1nc(Cl)n(C(C)C)n1`, the Potency was 0.252 µM (active) in assay [7], 5.03 µM (active) in assay [3], 2.24 µM (active) in assay [4] and 1.59 µM (active) in assay [6]. In assay [5], the Potency result was “inactive”.

As to `C#C[C@]1(O)C=C[C@H]2[C@@H]3CCC4=CC(=O)CC[C@@H]4[C@H]3CC[C@@]21CC`, the Potency entry in assay [2], in assay [4] and in assay [5] was “inactive” throughout. The Potency in assay [3] was 4.9 µM (active).

On to `O=C(N[C@H]1CN2CCC1CC2)c1cc2ccoc2cn1`, for which the Potency entry in assay [2], in assay [7], in assay [4], in assay [5] and in assay [6] was “inactive” throughout. Besides, the Potency in assay [8] is 28.3 µM (active).

`Nc1c(Br)cc([N+](=O)[O-])cc1[N+](=O)[O-]`: the Potency result in assay [2], in assay [3], in assay [5] and in assay [6] was “inactive” in each case. The Potency in assay [7] was 50.8 µM (active); in assay [4], 1.8 µM (active).

As to `CC(C)NCC(O)c1ccc(N)c(C#N)c1` (configuration not stated), the Potency result in assay [1], in assay [2] and in assay [5] was “inactive” in each case.

For the compound `CCCCOP(=O)(O)OCCCC`, the Potency result in assay [1], in assay [2], in assay [4], in assay [5] and in assay [6] was “inactive” each time. Further, the Potency in assay [7] was 56.4 µM (active).

Consider `CCOc1nc(C(Cl)(Cl)Cl)ns1`, for which the Potency result in assay [2], in assay [8], in assay [7], in assay [5] and in assay [6] was “inactive” throughout.

As to `CCN(CC)c1nc(C)cc(OP(=S)(OC)OC)n1`, in assay [2], the Potency result is “inactive”. In addition, the Potency in assay [7] was 0.178 µM (active); in assay [3], 22.4 µM (active); in assay [4], 1.78 µM (active); in assay [6] it was 2.24 µM (active).

Consider `CCN(Cc1ccc(Cl)nc1)/C(=C/[N+](=O)[O-])NC`, for which the Potency entry in assay [2], in assay [8], in assay [7], in assay [3], in assay [5] and in assay [6] was “inactive” in each case.

As for `CNC(=O)Oc1cccc(C(C)C)c1`, in assay [5], the Potency entry is “inactive”.

In the case of `CCOP(=O)(N=C1SCCS1)OCC`, the Potency result in assay [2], in assay [8], in assay [3], in assay [4], in assay [5] and in assay [6] was “inactive” in each case.

For `CCOC(=O)NC(=S)Nc1ccccc1NC(=S)NC(=O)OCC`, the Potency entry in assay [1], in assay [2] and in assay [5] was “inactive” each time. Moreover, the Potency in assay [4] was 31.7 µM (active); in assay [6] it was 25.2 µM (active).

For the origin of these results see PubChem BioAssay (Tox21).
